In PMC4336329 (PLoS ONE, 2015):
Out of some 310,000 compounds screened, about 14,000 (4.5%) showed an effect of 50% or more. Effects have a minus sign here. Many of the other results were omitted from the sample, so strong results are more common in it than they were.

Target: human ether-à-go-go-related gene (hERG) potassium channel (human, UniProt Q12809)
Assay: primary screen, population patch clamp on CHO cells stably expressing hERG; higher = less effect of the substance
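Also: peak tail current of the secondary pulse compared with the same well before compound.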

human ether-à-go-go-related gene (hERG) potassium channel, sequence (Q12809 whole entry, looked up): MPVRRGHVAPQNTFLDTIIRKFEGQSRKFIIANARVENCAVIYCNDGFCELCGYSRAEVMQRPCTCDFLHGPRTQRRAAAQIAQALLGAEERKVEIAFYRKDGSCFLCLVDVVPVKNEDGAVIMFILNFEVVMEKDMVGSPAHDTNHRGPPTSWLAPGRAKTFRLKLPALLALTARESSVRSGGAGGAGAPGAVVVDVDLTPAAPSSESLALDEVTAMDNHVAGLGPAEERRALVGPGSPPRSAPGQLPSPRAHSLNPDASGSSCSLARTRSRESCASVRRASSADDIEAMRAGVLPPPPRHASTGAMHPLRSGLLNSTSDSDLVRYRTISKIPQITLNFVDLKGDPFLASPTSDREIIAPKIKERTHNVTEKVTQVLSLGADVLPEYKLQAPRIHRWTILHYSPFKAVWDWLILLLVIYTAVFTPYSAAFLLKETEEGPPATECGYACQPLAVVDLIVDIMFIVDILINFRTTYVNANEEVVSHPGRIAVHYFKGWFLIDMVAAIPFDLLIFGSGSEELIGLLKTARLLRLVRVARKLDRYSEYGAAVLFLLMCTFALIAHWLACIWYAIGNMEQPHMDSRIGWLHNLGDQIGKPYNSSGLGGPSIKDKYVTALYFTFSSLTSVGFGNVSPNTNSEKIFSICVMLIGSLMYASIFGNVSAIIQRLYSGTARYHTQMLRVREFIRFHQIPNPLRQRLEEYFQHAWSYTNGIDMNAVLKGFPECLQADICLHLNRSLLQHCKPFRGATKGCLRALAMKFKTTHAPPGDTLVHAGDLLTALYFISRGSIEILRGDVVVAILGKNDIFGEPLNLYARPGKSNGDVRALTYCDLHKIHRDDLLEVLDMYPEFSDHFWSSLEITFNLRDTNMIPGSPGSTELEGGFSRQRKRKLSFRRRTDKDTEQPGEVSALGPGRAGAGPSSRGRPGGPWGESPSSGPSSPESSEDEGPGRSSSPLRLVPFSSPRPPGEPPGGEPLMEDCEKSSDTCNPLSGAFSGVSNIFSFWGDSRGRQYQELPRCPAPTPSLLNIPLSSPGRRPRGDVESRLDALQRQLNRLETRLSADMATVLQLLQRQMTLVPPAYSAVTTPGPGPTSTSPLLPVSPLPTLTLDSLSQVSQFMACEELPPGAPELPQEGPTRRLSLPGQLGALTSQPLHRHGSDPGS

| SMILES | hERG current change (%, negative = inhibition) at 10uM |
| --- | --- |
| COc1ccc(CC(=O)Nc2c3c(nn2-c2cccc(Cl)c2)CS(=O)(=O)C3)cc1 | -51.7% |
| COC(=O)[C@@H]1C[C@@H]2CC[C@@H](O)C[C@@H]2N1Cc1ccc(N2CCN(C)CC2)cc1 | 9.87% |
| N#Cc1ccc(COC(=O)CC(NC(N)=O)c2ccc(Cl)cc2)cc1 (stereo not drawn) | -59.9% |
| CNC(=O)c1c2c(nc3ccc(Br)cc13)CCCC2 | 1.9% |
| Cc1ccc(-c2nnc3ccc(SCC(=O)N4CCCc5ccccc54)nn23)cc1 | -12.5% |
| CC1CCCCC1NC(=O)c1ccc2c(c1)OCCO2 (stereo not drawn) | 3.51% |
| CCc1ccc(NC(=O)C(=O)NCC(O)c2ccccc2)cc1 (stereo not drawn) | 8.25% |
| CC(C)CCNC(=O)c1ccc(NC(=O)C2=CSCCO2)cc1 | 4.36% |
| CCn1c(SCC(=O)Nc2oc(C)c3c(C)n[nH]c(=O)c23)nc2sc(C)c(C)c2c1=O | -61.7% |
| Cc1cnc(NC(=O)C(C)N2CCN(C)CC2)s1.O=C(O)C(=O)O (stereo not drawn) | 20.7% |
| CN(C)CC/C=C1\c2ccccc2Sc2ccc(Cl)cc21.Cl | -56.7% |
| COc1cc(Br)c(C2C(C#N)=C(N)Oc3n[nH]c(-c4cccnc4)c32)cc1OC (stereo not drawn) | 6.8% |
| Cn1c(N2CCCC2)nc2c1c(=O)n(Cc1cccc(F)c1)c(=O)n2C | -19.6% |
| CC1CCCC(C)N1C(=O)COC(=O)c1c[nH]c2ccccc12 (stereo not drawn) | -5.3% |
| CC(C)C(C(=O)NCC1CCCO1)N(Cc1ccccc1)C(=O)CNS(=O)(=O)c1ccccc1 (stereo not drawn) | 18.4% |
| Cc1cccc(NC(=O)c2cc([N+](=O)[O-])ccc2N2CCCCC2)n1 | -35.1% |
| COc1ccc(CN2CCN(Cc3ccccc3C(F)(F)F)CC2)c(OC)c1.O=C(O)C(=O)O | -74.2% |
| O=C(c1ccco1)N(Cc1cccc(F)c1)C1CCS(=O)(=O)C1 (stereo not drawn) | -5.78% |
| CN1CCN(C(=O)/C(=C\c2cccs2)NC(=O)c2cccs2)CC1 | -72.5% |
| CCN1CCN(c2ccc(NC(=O)COc3ccccc3Cl)cc2)CC1 | -40.7% |
| CCn1c(=N)n(CC(O)COc2ccc(C)cc2)c2ccccc21.Cl (stereo not drawn) | -70% |
| C/C=C(\C)C(=O)NNC(=O)c1sc(-c2ccccc2)nc1C | 16% |
| CCN(CC)CCNc1ccc(Cl)cc1[N+](=O)[O-].Cl | -61.6% |
| CC(C)c1cc(CNC(=O)c2ccc(OC3CCN(Cc4ccccn4)CC3)cc2)on1 | -16.1% |
| C=CCN1C(=O)NC(=O)/C(=C/c2cc3c4c(c2)CCCN4CCC3)C1=O | -10.2% |
| COc1cc(CN2CCNCC2)cc(OC)c1OC.Cl | 5.64% |
| NS(=O)(=O)c1ccc(NC(NC(=O)c2cccnc2)C(Cl)(Cl)Cl)cc1 (stereo not drawn) | 6.08% |

| SMILES | hERG current change (%, negative = inhibition) at 10uM |
| --- | --- |
| Cc1ccc(N/C=C/C(=O)C(C)(C)C)c(O)c1 | -5.33% |
| O=C(O)c1cccc2c1C(=O)c1cc(Br)ccc1S2(=O)=O | 20.2% |
| CCOC(=O)c1cnc2c(C(=O)OC)cccc2c1NCc1ccco1 | -70.2% |
| CCOc1ccc(N2C(=O)CC(Sc3nc(-c4cccs4)cc(C(F)(F)F)c3C#N)C2=O)cc1 (stereo not drawn) | 10.2% |
| Clc1ccc(-c2csc(N/N=C/c3cccnc3)n2)c(Cl)c1 | -11.9% |
| CS(=O)(=O)c1ccccc1C(=O)N1CCN(Cc2ccccc2)CC1 | 23.7% |
| CCCOC(=O)c1ccc(-[n+]2c(-c3ccccc3)cc(-c3ccccc3)cc2-c2ccccc2)cc1.[O-][Cl+3]([O-])([O-])[O-] | -77.2% |
| CC(NC(=O)c1ccc2c(c1)OCO2)C(c1cccs1)N1CCN(c2ccccc2)CC1 (stereo not drawn) | 3.68% |
| Cc1cc(=O)cc(C)n1-c1ccc(Br)cc1 | 12.1% |
| O=C(C1CC1)N1CCc2cc(Br)cc(S(=O)(=O)N3CCN(c4ccccn4)CC3)c21 | -17.5% |
| NC1=Nc2cccc3cccc1c23 | 21.3% |
| c1cnc2ccc(C(c3nnnn3C3CCCCC3)N3CCCCC3)cc2c1 (stereo not drawn) | -15.6% |
| CCN(Cc1ccccc1)C(=O)CN1C(=O)c2ccccc2S1(=O)=O | -3.97% |
| Cc1cccc(NC(=S)N2CCN(C(=O)c3ccco3)CC2)c1 | -9.36% |
| O=C(NNS(=O)(=O)c1cccc(Cl)c1)c1cc(-c2ccc(F)cc2)nc2ccccc12 | 11.6% |
| CC(C)(C)c1csc(NC(=O)c2c(F)c(F)c(F)c(F)c2F)n1 | -63.9% |
| CCCN(CC(=O)Nc1ccccc1C)C(=O)CSc1ccccc1C | 7.42% |
| CC(=O)N1CCN(CC(=O)Nc2cccc(S(=O)(=O)N3CCCCCC3)c2)CC1 | -23.3% |
| Cn1c(Cl)c(/C=N/OC(=O)c2ccc(Cl)cc2)c2ccccc21 | -5.13% |
| O=C(CCNC(=O)c1ccc(Cl)cc1)Nc1cccc(S(=O)(=O)N2CCCCC2)c1 | -46% |
| Cc1ccc(S(=O)(=O)/C(C#N)=C/c2c(N3CCOCC3)nc3c(C)cccn3c2=O)cc1 | -56% |
| CCOc1ccccc1C(=O)N1CCC(n2nnc3cc(C(F)(F)F)ccc32)CC1 | -60% |
| Cc1ccc(NC(=S)N(CCCN2CCOCC2)Cc2ccco2)cc1C | -31.9% |
| COc1ccc(NC(=O)N2CCC(Cc3ccccc3)CC2)cc1 | -3.45% |
| CCCn1nc(C(=O)NCC2COc3ccccc3O2)c2ccccc2c1=O (stereo not drawn) | -36.2% |
| COc1cc(/C=N/NC(=O)CSc2n[nH]c(=O)[nH]c2=O)cc(OC)c1O | 28.8% |
| CCOc1cccc(OCCNC2CCCC2)c1.O=C(O)C(=O)O | 5.28% |
